# In PubChem BioAssay (NCI):
# The panel holds about 83,000 compounds, 20% with a hit somewhere; the sample as a whole holds those more often.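 Compound tested at a single concentration for 48 hours in 96-well plates; a percent growth value below 10 was scored as active.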 Unmarked numbers belong to inactive results. Activity calls are given as the source filed them.
# Columns and labels:
# Assay in all cases: NCI-60 one-dose screen, 48 h (100 = growth as untreated, 0 = no growth, -100 = all killed)
# Conditions in all cases: 10 µM
# [1] = test system: HCT-15 colon
# [2] = test system: HT29 colon
# [3] = test system: SNB-75 CNS
# [4] = test system: SNB-19 CNS
# [5] = test system: PC-3 prostate
# [6] = test system: SK-MEL-5 melanoma
# [7] = test system: UACC-62 melanoma
# [8] = test system: LOX IMVI melanoma
# [9] = test system: SK-MEL-28 melanoma
# [10] = test system: SK-MEL-2 melanoma
# [11] = test system: EKVX NSCLC
# [12] = test system: SN12C renal
# [13] = test system: UO-31 renal
# [14] = test system: TK-10 renal
# [15] = test system: ACHN renal
# [16] = test system: CAKI-1 renal
# [17] = test system: A498 renal
# [18] = test system: CCRF-CEM leukemia
# [19] = test system: MOLT-4 leukemia
SMILES,growth [1] [%],growth [2] [%],growth [3],growth [4] [%],growth [5] [%],growth [6] [%],growth [7] [%],growth [8] [%],growth [9] [%],growth [10] [%],growth [11] [%],growth [12] [%],growth [13] [%],growth [14],growth [15] [%],growth [16] [%],growth [17] [%],growth [18] [%],growth [19] [%]
CC(C)(C)OC(=O)CC(S(=O)(=O)c1ccccc1)S(=O)(=O)c1ccccc1,77.9,104,99.2%,95.2,101,94.2,103,94.7,105,114,112,96.1,61.4,21.4%,17.8,90.6,102,46.9,82.7
O=C1CCn2c1c(O)c1ccccc1c2=O,114,108,86.6%,110,100,103,113,107,107,126,94,108,96.5,107%,111,86.3,–,99.6,–
O=c1cn[nH]c2ccc(Br)cc12,104,95.7,96.2%,106,95.4,100,112,97.2,123,103,108,–,78.9,95.4%,103,113,–,96.1,86.5
O=C(c1ccccc1)N(C(=O)c1ccccc1)N1CCCC1,107,102,87.3%,107,88.4,98.4,85.8,90.9,114,95.6,103,100,–,101%,96.3,91.1,–,94.8,99.3
COc1ccc(C(=O)c2ccccc2CN2C(=O)c3ccccc3C2=O)cc1,112,99.7,92%,99.6,89.6,100,97.2,94.3,114,103,101,105,75.1,104%,102,102,–,91.5,87
COc1ccc(C(=O)N2C=Cc3ccccc3C2C#N)cc1 (configuration not stated),90.7,110,94.1%,93.6,93.2,101,92.5,95.4,95.3,101,–,89.3,73.9,100%,96.4,87.3,91.1,92.7,83.4
COc1ccc(-c2nn(-c3cccc(Cl)c3)cc2-c2cc(-c3ccccc3)[nH]c(=O)c2C#N)cc1,63.8,55.6,38.4%,45.2,71.6,39.9,35,55.6,71,56.7,57.2,67.7,24.7,-12.8% (active),11,40.8,–,91.7,79.6
Cc1ccc(-c2c3c(N)nc(-c4cccnc4)nc3nc3c2c(C)nn3-c2ccccc2)cc1,84.4,77.3,-0.959% (active),99.1,69.3,76.1,82.2,80.9,68.2,61.6,–,82.8,65.8,94.6%,40,83.6,74.8,–,93.6
CCOC(=O)C1C(C(=O)OCC)C2C(=O)C3C(C(=O)OCC)C(C(=O)OCC)C3C(=O)C12 (configuration not stated),103,105,99.9%,96.4,97.6,100,101,96.6,105,115,96.3,94.2,94.8,–,98.8,101,102,102,106
CCc1ccc(C2=NN(c3ccc(S(C)(=O)=O)cc3)C(=O)CC2)cc1,22.1,11.5,16.7%,51.5,56.6,10.7,38,35,50.7,36.9,60.4,31.4,33.3,71.1%,46,16.7,–,15.6,15.3
COc1ccc(-c2nn(-c3cccc(Cl)c3)cc2-c2c(C#N)c(N)n(N)c(=O)c2C#N)cc1,94.9,66.3,48.6%,64,54,81.9,75.8,29.5,91.6,77.4,–,68.9,–,59.8%,87.2,–,–,56.8,–
CCN(CCCNc1cc2c(c(N)c1S(=O)(=O)O)C(=O)c1ccccc1C2=O)c1ccccc1,107,104,88.3%,95.1,87.1,95.2,92.1,94.7,102,103,103,87.4,75.2,116%,103,95.7,103,102,108
Nc1c(Br)cc(Br)c2c1[nH]c(=O)c1ccccc12,75.2,98.4,-33.9% (active),94.1,80.3,71.3,87.6,83.7,86.8,98.6,57,80.1,27.8,31.5%,10.9,68.6,53.8,93.2,80.8
CC(=O)Nc1ccc(S(=O)(=O)c2ccnc3cc(Cl)ccc23)cc1,63.8,93.7,76.5%,102,96,71.8,77.7,73.7,78.1,79.2,86.7,81,106,82.3%,69.3,75.3,95.9,52.9,68.8
O=C1/C(=C/c2cccc(F)c2)Cc2ccccc21,93.7,94.6,89.4%,98.7,90,99.4,99.2,96.7,105,–,–,98.6,92.8,94.2%,102,82.9,–,–,112
O=C(Nc1cc([N+](=O)[O-])c2[nH]c(=O)c3ccccc3c2c1)C(F)(F)F,81,90.4,89.3%,87.1,94.4,91,81.7,68,114,106,67.1,76.8,54.5,–,58.6,89.1,–,72.8,–
CCOC(=O)CC(S(=O)(=O)c1ccccc1)S(=O)(=O)c1ccccc1,93.4,91,96.2%,93.4,97.7,96.6,103,98.6,109,97.4,113,95.7,72.4,56.4%,63.6,90.1,115,62.7,87.1
NC1=CC(=O)C(=O)c2cccnc21,66.7,103,45.5%,66.5,78.2,21,88.3,25.9,83.7,77.9,98.3,70,47.8,113%,60.1,83.1,92.6,82.9,106
